# Source: PubChem BioAssay
# Calls of active or inactive are those of the source.
# Key:
# [1] = tested on: PRMT1 (protein arginine N-methyltransferase 1); experiment: PRMT1 binders on small-molecule microarrays, primary screen, biochemical, small-molecule microarray, 635 nm fluorescence (AID 1088); settings: small-molecule microarray binding, higher = more signal;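 further: binding of Prmt1 protein to compounds spotted on small-molecule microarray slides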
# [2] = yeast growth modulation, basal conditions, primary screen, YJM789 clinical isolate, OD600, 24 h (AID 1089);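 further: growth of clinical yeast isolate S. cerevisiae YJM 789 seeded 1000 cells per well; test concentration not given here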; settings: S. cerevisiae YJM789 growth, higher = more signal, called active from +8 up or from −8 down
# [3] = fission yeast growth modulation, primary screen, strain 972, OD600, 24 h, no modulator (AID 1090);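 further: basal condition with compound alone and no growth modifier present; test concentration not given here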; settings: S. pombe 972 growth, higher = more signal, called active from +8 up or from −8 down
# [4] = S. cerevisiae growth modulation with rapamycin, primary screen, strain BY4716, OD600, 96 h (AID 1091); settings: higher = more signal, called active from +8 up or from −8 down; further: test concentration not given here
# [5] = biological target: Torsin-1A-interacting protein 2 (Homo sapiens) (UniProt Q8NFQ8); experiment: LULL1 binders on small-molecule microarray, primary screen, cell lysate, human LULL1 lysate, 635/667 nm fluorescence (AID 1092); settings: hLULL1 lysate binding, 635 nm fluorescence, higher = more signal;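 further: probe is lysate of COS7 cells overexpressing human LULL1; score merges per-feature 667 nm fluorescence with signal-to-noise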
# Sequence of Torsin-1A-interacting protein 2 (Homo sapiens) (Q8NFQ8 whole entry, looked up): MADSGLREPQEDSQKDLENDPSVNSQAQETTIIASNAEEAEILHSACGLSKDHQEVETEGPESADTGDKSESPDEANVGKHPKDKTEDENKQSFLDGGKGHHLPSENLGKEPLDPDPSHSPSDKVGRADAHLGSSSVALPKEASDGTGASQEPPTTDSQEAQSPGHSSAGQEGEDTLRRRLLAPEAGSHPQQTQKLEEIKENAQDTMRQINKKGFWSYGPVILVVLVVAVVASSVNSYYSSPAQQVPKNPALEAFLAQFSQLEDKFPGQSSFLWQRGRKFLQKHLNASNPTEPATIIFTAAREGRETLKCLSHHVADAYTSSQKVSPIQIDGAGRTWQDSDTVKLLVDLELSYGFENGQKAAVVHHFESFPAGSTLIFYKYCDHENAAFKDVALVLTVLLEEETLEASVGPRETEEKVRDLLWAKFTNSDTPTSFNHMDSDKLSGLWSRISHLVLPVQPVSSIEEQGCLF
# [6] = E. coli growth modulation, two-sided OD650, primary screen, E. coli filamentation project, strain DRC41, 24 h (AID 1093); settings: OD650, 24 h, higher = more signal, called active from +8 up or from −8 down;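 further: MC1000 strain lacking acrAB efflux and sulA so SOS filamentation is blocked; test concentration not given here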
# [7] = small-molecule microarray binders of probe aLefty2, primary screen, biochemical, biotinylated probe, 635/667 nm fluorescence (AID 1094); settings: higher = more signal;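 further: score merges spot fluorescence near 667 nm with spot signal-to-noise ratio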
# [8] = tested on: Noggin (protein binding on small-molecule microarray); experiment: Noggin binders on small-molecule microarray, primary screen, biochemical, 635/667 nm fluorescence (AID 1095); settings: 635 nm fluorescence, higher = more signal;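 further: score merges 667 nm feature fluorescence with signal to noise over triplicate slides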
# [9] = biological target: Neurogenic locus notch homolog protein 3 (Homo sapiens) (UniProt Q9UM47); experiment: NOTCH3 binders on small-molecule microarray, primary screen, biochemical, 635/667 nm fluorescence (AID 1096); settings: NOTCH3 binding, 635 nm fluorescence, higher = more signal
# Sequence of Neurogenic locus notch homolog protein 3 (Homo sapiens) (Q9UM47 whole entry, looked up): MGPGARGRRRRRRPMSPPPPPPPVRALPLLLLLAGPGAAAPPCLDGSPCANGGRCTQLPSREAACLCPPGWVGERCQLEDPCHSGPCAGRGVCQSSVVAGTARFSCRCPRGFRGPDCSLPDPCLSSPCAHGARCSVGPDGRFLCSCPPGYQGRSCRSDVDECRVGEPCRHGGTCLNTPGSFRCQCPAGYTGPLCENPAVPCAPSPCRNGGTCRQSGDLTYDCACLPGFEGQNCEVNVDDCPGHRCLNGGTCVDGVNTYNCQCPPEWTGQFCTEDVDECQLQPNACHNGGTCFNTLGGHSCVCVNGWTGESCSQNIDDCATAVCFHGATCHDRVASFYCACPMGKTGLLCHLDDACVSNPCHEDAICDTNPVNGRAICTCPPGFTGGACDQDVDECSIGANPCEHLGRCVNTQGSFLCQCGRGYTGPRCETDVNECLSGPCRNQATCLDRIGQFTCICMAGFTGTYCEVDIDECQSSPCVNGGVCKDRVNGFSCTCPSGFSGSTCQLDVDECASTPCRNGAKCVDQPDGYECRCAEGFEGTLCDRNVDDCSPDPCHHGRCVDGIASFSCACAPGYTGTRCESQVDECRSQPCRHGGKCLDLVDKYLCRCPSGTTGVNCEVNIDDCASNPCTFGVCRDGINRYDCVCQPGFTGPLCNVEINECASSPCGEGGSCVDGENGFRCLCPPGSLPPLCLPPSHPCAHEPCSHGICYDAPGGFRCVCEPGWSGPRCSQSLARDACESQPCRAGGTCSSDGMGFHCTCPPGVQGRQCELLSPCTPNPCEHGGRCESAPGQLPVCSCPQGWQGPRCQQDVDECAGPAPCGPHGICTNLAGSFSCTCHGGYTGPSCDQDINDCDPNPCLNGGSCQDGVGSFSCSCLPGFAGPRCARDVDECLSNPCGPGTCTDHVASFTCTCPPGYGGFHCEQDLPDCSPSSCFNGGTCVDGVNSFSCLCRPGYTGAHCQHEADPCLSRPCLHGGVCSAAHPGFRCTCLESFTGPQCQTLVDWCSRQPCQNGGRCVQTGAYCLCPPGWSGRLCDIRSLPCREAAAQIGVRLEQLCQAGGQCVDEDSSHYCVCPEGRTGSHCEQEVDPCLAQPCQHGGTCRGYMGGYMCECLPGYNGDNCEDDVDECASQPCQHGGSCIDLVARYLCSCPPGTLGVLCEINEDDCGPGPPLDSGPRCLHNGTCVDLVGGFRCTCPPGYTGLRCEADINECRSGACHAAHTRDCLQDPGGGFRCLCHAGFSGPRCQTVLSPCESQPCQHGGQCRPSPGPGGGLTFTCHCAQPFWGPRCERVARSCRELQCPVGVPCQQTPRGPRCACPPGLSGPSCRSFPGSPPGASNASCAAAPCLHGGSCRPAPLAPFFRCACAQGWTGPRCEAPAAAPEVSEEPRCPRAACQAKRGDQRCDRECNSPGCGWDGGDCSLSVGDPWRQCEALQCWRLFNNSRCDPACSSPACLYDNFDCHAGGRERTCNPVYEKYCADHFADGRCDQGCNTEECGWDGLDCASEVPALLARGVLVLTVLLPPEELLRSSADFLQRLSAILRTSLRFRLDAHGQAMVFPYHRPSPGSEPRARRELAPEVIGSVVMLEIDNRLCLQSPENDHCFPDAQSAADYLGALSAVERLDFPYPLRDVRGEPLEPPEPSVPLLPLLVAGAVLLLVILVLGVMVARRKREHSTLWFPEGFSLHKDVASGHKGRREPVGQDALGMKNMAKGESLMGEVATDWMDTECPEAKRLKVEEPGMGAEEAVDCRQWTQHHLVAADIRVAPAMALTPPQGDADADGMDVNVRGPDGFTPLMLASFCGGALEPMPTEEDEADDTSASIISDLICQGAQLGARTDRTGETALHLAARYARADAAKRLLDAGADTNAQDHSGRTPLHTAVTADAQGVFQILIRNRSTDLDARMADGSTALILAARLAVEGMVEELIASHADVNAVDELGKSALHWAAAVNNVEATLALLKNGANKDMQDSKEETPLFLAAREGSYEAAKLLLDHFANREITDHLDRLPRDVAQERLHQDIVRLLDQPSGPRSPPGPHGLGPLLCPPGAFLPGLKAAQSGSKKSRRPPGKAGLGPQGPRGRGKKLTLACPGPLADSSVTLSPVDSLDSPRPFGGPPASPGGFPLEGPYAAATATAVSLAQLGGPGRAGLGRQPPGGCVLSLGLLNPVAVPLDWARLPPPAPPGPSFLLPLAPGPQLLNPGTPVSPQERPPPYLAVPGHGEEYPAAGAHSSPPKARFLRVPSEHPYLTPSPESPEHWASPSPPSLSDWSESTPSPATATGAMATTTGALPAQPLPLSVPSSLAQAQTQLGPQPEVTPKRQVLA
# [10] = small-molecule microarray binders of probe aEGFR, primary screen, biochemical, biotinylated probe, 635/667 nm fluorescence (AID 1097); settings: higher = more signal;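 further: probe is a biotinylated anti-EGFR antibody binding compounds printed on slides; score combines fluorescence near 667 nm and signal to noise of each spot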
# [11] = tested on: Plasmodium falciparum Sir2 (PF13_0152, Sir2A); experiment: pfSir2 binders on small-molecule microarrays, primary screen, biochemical, small-molecule microarray, 635 nm fluorescence (AID 1098); settings: small-molecule microarray binding, fluorescence 635 nm; higher = more signal;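 further: score merges spot fluorescence intensity with its signal-to-noise ratio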
# [12] = small-molecule microarray binders of probe aDKK1, primary screen, biochemical, biotinylated probe, 635/667 nm fluorescence (AID 1099); settings: higher = more signal;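 further: score merges 667nm spot fluorescence with signal to noise across triplicate slides; reference of the scale not given here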
# [13] = small-molecule microarray binders of probe aCHRDL2, primary screen, biochemical, biotinylated probe, 635/667 nm fluorescence (AID 1100); settings: higher = more signal
# [14] = splicing luciferase reporter signal modulators, primary screen, spliceosome inhibition project, cell-based, HEK293, splice +/- reporter (AID 1101); settings: luminescence, 24 h, higher = more signal, called active from +8 up or from −8 down;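 further: HEK293 cells carrying a splicing-competent luciferase reporter gene; test concentration not given here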
# [15] = biological target: Fibroblast growth factor 10 (Homo sapiens) (UniProt O15520); experiment: FGF10 binders on small-molecule microarrays, primary screen, biochemical, small-molecule microarray, 635 nm fluorescence (AID 1102); settings: FGF10 binding, fluorescence 635 nm, higher = more signal
# Sequence of Fibroblast growth factor 10 (Homo sapiens) (O15520 whole entry, looked up): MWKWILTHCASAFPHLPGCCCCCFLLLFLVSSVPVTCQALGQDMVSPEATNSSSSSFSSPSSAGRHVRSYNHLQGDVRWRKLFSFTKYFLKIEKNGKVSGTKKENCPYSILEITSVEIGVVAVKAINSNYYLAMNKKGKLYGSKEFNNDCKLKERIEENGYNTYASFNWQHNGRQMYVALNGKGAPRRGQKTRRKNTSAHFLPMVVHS
# [16] = tested on: glycogen synthase kinase-3 (GSK3A per assay name; protocol says GSK3B); experiment: GSK3 binders on small-molecule microarrays, primary screen, biochemical, small-molecule microarray, 635 nm fluorescence, GSK3A (AID 1103); settings: small-molecule microarray binding, fluorescence 635 nm; higher = more signal; further: the record names both GSK3A and GSK3B
# [17] = biological target: Epidermal growth factor receptor (Homo sapiens) (UniProt P00533); experiment: EGFR binders on small-molecule microarrays, primary screen, biochemical, small-molecule microarray, 635 nm fluorescence (AID 1104); settings: EGFR binding, higher = more signal;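 further: score merges 667 nm emission intensity with spot signal to noise over triplicate slides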
# Sequence of Epidermal growth factor receptor (Homo sapiens) (P00533 whole entry, looked up): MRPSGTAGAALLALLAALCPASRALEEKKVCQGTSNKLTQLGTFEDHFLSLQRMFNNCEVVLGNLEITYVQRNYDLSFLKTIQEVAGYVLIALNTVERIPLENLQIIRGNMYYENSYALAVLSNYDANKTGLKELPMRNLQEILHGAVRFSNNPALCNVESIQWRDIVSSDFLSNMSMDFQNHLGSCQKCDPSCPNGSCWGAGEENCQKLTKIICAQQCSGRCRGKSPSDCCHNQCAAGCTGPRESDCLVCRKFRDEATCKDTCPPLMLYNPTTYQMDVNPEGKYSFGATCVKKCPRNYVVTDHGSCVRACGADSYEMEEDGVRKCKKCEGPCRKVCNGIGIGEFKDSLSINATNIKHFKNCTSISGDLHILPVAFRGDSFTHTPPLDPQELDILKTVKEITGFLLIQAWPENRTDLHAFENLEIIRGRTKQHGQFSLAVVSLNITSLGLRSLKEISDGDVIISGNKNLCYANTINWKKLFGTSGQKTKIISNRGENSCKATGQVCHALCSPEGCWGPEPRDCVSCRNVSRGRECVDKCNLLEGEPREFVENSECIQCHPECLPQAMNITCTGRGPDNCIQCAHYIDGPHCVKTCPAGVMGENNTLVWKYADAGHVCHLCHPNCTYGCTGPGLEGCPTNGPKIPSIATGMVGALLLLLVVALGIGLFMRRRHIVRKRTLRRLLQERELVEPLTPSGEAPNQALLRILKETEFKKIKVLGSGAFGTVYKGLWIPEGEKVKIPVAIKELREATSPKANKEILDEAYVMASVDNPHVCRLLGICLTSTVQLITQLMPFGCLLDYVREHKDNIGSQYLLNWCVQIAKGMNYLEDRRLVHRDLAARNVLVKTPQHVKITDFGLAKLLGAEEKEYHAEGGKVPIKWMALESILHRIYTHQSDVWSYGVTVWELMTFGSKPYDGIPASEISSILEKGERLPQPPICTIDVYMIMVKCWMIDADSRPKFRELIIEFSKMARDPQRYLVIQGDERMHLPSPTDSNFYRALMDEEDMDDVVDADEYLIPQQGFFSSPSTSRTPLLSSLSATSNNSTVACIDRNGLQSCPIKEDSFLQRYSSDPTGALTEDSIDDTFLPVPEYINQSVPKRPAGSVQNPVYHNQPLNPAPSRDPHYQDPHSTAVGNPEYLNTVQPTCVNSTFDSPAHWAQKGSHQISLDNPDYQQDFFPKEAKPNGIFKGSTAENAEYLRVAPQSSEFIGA
# [18] = biological target: Follistatin-related protein 3 (Homo sapiens) (UniProt O95633); experiment: FSTL3 binders on small-molecule microarrays, primary screen, biochemical, small-molecule microarray, 635 nm fluorescence (AID 1105); settings: FSTL3 binding, higher = more signal;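 further: score merges emission near 667 nm and signal to noise per printed spot across three slides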
# Sequence of Follistatin-related protein 3 (Homo sapiens) (O95633 whole entry, looked up): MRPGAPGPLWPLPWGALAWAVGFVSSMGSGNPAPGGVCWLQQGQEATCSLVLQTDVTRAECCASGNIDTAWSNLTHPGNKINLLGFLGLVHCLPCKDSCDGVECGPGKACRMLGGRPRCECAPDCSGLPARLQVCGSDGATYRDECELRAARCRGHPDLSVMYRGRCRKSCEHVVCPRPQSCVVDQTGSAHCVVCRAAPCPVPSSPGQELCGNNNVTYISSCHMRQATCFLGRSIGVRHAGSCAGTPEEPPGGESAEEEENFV
# [19] = biological target: Dickkopf-related protein 1 (Homo sapiens) (UniProt O94907); experiment: DKK1 binders on small-molecule microarrays, primary screen, biochemical, small-molecule microarray, 635 nm fluorescence scan (AID 1106); settings: DKK1 binding, higher = more signal;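 further: score merges emission near 667 nm with signal to noise over three replicate slides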
# Sequence of Dickkopf-related protein 1 (Homo sapiens) (O94907 whole entry, looked up): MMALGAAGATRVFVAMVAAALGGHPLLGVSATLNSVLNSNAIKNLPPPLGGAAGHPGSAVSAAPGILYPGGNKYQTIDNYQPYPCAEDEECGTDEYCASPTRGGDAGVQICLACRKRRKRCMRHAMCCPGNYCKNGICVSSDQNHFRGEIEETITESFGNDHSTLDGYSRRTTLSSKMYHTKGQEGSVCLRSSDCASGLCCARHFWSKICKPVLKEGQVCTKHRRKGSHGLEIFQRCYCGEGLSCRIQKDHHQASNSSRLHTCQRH
# [20] = tested on: Inhibin beta A chain (activin A); experiment: INHBA (activin A) binders on microarrays, primary screen, biochemical, small-molecule microarray, 635 nm fluorescence scan (AID 1107); settings: small-molecule microarray binding, higher = more signal;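 further: mouse activin A protein probed at 4.33 µg/mL on printed slides; score merges bound-protein fluorescence near 667 nm with spot signal-to-noise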
SMILES,composite z-score [1],z-score [2],z-score [3],z-score [4],composite z-score [5],z-score [6],composite z-score [7],composite z-score [8],composite z-score [9],composite z-score [10],composite z-score [11],composite z-score [12],composite z-score [13],z-score [14],composite z-score [15],composite z-score [16],composite z-score [17],composite z-score [18],composite z-score [19],composite z-score [20]
[N-]=[N+]=NCc1ccccc1C[C@]1(C(N)=O)N=C(c2ccc(OCCCO)cc2)O[C@H]1c1ccccc1CN=[N+]=[N-],1.32,-2.38 (inactive),-2.11 (inactive),-0.525 (inactive),3,-0.0236 (inactive),0.544,0.0263,0.904,0.145,1.49,1.51,1.29,-1.63 (inactive),0.72,0.265,-0.37,0.186,-0.9,1.41
CO[C@H]1O[C@H](CO)[C@@H](OC(=O)Nc2ccc(Oc3ccccc3)cc2)[C@H](OC(=O)Nc2ccccc2-c2ccccc2)[C@H]1OC(=O)Nc1ccccc1-c1ccccc1,1.54,3.07 (inactive),1.84 (inactive),0.792 (inactive),3.28,2.45 (inactive),0.218,1.23,1.06,0.242,1.35,0.542,0.748,2.76 (inactive),1.14,1.34,0.528,1.36,0.538,0.187
CCOC(=O)C[C@H]1[C@H](OC(=O)c2cc3ccccc3oc2=O)[C@@H](NC(=O)c2ccc3ccccc3c2)c2cc(OCCCO)ccc2N1C(=O)c1ccc2ccccc2n1,0.154,-0.653 (inactive),-0.777 (inactive),-0.31 (inactive),0.868,2.45 (inactive),-0.225,0.956,1.03,0.0768,0.209,0.0447,-0.19,-0.017 (inactive),0.876,0.4,0.573,1.09,0.858,0.392
[N-]=[N+]=Nc1ccccc1C[C@@]1(C(=O)N2CCOCC2)N=C(c2ccc(OCCCO)cc2)O[C@@H]1c1ccccc1N=[N+]=[N-],1.56,-0.822 (inactive),-2.95 (inactive),1.56 (inactive),2.32,2.13 (inactive),0.369,0.8,1.09,0.0477,0.668,1.35,1.13,0.144 (inactive),0.997,1.29,0.215,1.28,0.444,0.937
NC(=O)[C@H]1[C@@H]2C(=O)O[C@@H](c3ccccc3)[C@@H](c3ccccc3)N2[C@@H](c2ccc(O)cc2)[C@]12C(=O)Nc1ccc(C#CCCO)cc12,-0.484,-0.178 (inactive),-0.196 (inactive),-0.503 (inactive),0.497,0.0528 (inactive),-0.05,-1.02,-0.714,-0.112,1.61,-0.0626,0.604,-0.205 (inactive),-0.187,-1.6,-1.52,-0.681,-0.889,-0.142
COc1ccc(NN2C(C(O)c3cc(OC)c(OC)c(OC)c3)C=CC3C(=O)N(C4CCCCC4)C(=O)C32)cc1 (stereo not given),0.544,0.199 (inactive),0.966 (inactive),0.169 (inactive),2.87,-0.319 (inactive),0.358,0.116,1.08,0.142,0.573,1.16,1.31,-0.617 (inactive),0.672,1.04,-0.187,0.563,-0.61,0.973
C=C(C(=O)CC[C@H](OC(=O)c1ccccc1-c1ccccc1C(=O)O)c1ccc(CO)o1)C(C)C,1.33,1.44 (inactive),-0.197 (inactive),0.782 (inactive),0.662,-0.309 (inactive),-0.19,1.67,0.951,-0.101,0.75,-0.209,-0.558,-0.107 (inactive),1.45,0.914,-0.0997,0.858,0.568,0.664
COCCCNC(=O)[C@@]1(Sc2ccc(C)cc2)CC(=O)N(Cc2cc(C(F)(F)F)cc(C(F)(F)F)c2)[C@@H]1c1ccc(CO)cc1I,-0.217,-1.27 (inactive),-3.56 (inactive),0.0085 (inactive),1.46,0.486 (inactive),-0.105,-1.76,-0.973,-0.288,1.84,0.46,1.19,-1.26 (inactive),-0.511,-1.14,-1.34,-1.58,-1.79,0.142
O=C1C2C=CC(C(O)Cc3ccccc3)N(Nc3ccc([N+](=O)[O-])cc3)C2C(=O)N1c1ccccc1 (stereo not given),0.623,-0.442 (inactive),0.38 (inactive),1.18 (inactive),2.92,-0.209 (inactive),0.232,0.278,0.864,0.268,1.04,1.07,0.498,0.843 (inactive),0.653,0.539,0.277,0.576,-0.0044,0.582
CCOC(=O)C1=CCC(c2cccc3ccccc23)N(S(=O)(=O)c2ccc(C)cc2)C1 (stereo not given),0.614,-0.109 (inactive),1.4 (inactive),3.55 (inactive),1.64,-0.461 (inactive),0.346,-0.375,0.976,0.211,0.471,0.981,0.596,0.664 (inactive),0.279,0.912,0.385,0.681,-0.141,1.41
